This passage reports reporter increase results from PubChem BioAssay AID1321 (The Scripps Research Institute Molecular Screening Center, 2008).

Out of some 220,000 compounds screened, about 2,600 (1.2%) were called active. This excerpt belongs to a sample that is enriched for actives. Unmarked numbers belong to inactive results.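 How the source made its calls: active means activation above the mean of all tested compounds plus 3 SD, set per screening run (cut at about 8.8% in these data); inactive means the rest.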

The target of this test is Wee1-like protein kinase (Homo sapiens) (UniProt P30291). The experiment in a line: Wee1 degradation inhibitors, primary screen, cell-based, HeLa, Wee1K328M-luciferase, luminescence (AID 1321).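 Further: cells exposed to compound for 20 h before luminescence read; 0% = DMSO alone and 100% = MG132 at 30 µM.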 The settings on record: HeLa Luc-Wee1K328M stability, at 5 µM, stronger effect = higher value, 100% = proteasome inhibitor MG132 effect.
In the case of `COC(=O)c1cc2c(N)c(C(=O)c3ccc(Cl)cc3)sc2nc1C(OC)OC`, the reporter increase is -2.57%.

For the molecule `O=c1ccnc(Nc2ccc(Cl)cc2)[nH]1`, the reporter increase is 1.16%.

As to `CCOc1cc2c(Cl)ncnc2c(OCC)c1OCC`, the reporter increase is -3.14%.

Turning to `Cc1ccc(NC(=O)OCc2cncs2)cc1`, the reporter increase is 2.2%.

Take `CCOC(=O)[C@H]1CCC[C@@H](NS(=O)(=O)c2ccc(NC(C)=O)cc2)C1`: the reporter increase is 0.32%.

For the molecule `CCCc1c(C(=O)O)cnn1-c1ccc(Cl)cc1`, the reporter increase was 1.14%.

Take `COc1ccc2oc(=O)c(C(=O)N3CCN(c4ccccc4F)CC3)cc2c1`: the reporter increase was -2.32%.

Regarding `COc1ccc(N(Cc2ccccc2)S(=O)(=O)c2cccc(C(=O)O)c2)cc1`, the reporter increase was 0.36%.

Turning to `CCN(CC)CCNC(=O)c1ccc(NC(=O)c2c(F)cccc2Cl)cc1`, the reporter increase was 1.18%.

As to `Cc1cc(=O)[nH]c(SCC(=O)N2c3ccccc3CC2C)n1` (stereo not given), the reporter increase is -2.08%.

For the molecule `Brc1ccc2nc(N3CCCC3)sc2c1`, the reporter increase was 18.3% (active).

In the case of `C/C=C/c1ccc(OCCCCN2CCC(C)CC2)c(OC)c1`, the reporter increase was 28.9% (active).

As for `CCOC(=O)C1CCN(C(c2cc3cc(C)cc(C)c3[nH]c2=O)c2nnnn2C2CCCCC2)CC1` (stereo not given), the reporter increase was 1.1%.

Regarding `O=C(N/N=C/c1coc2ccccc2c1=O)c1cc2ccccc2o1`, the reporter increase was 2.23%.

For the molecule `N#Cc1ccccc1Sc1ccccc1C(=O)OCC(=O)NC1CCCCC1`, the reporter increase was 2.45%.

For the molecule `C=CCN(C(=O)Nc1ccc2c(c1)nc(C)n2C)c1ccccc1`, the reporter increase is -1.11%.

As for `O=C(NNc1cc(Cl)cc(Cl)c1)c1c(F)cccc1Cl`, the reporter increase was 9.07% (active).

Regarding `O=c1c(/C=N/O)coc2ccc(Cl)cc12`, the reporter increase was 13.3% (active).

Regarding `O=C(O)c1ccc(/C=N/Nc2nc(N3CCCCC3)nc(N3CCCCC3)n2)cc1`, the reporter increase is -2.82%.

In the case of `C/C=C/c1ccc(OCCOc2ccc(C=O)cc2OC)c(OC)c1`, the reporter increase was 0.41%.

On to `OC(c1ccccc1)C(CN1CCOCC1)c1ccccc1` (stereo not given), for which the reporter increase was 0.23%.

In the case of `O=C(N/N=C/c1ccc2c(c1)OCO2)C(=O)N1CCCC1`, the reporter increase is 2.71%.

Consider `Cc1ccc(S(=O)(=O)/N=C(/Nc2ccccn2)c2ccc(Cl)cc2)cc1`, for which the reporter increase was 11.1% (active).

In the case of `CC(=O)Nc1ccc(/C=C/C(=O)c2ccccc2)cc1`, the reporter increase is 1.71%.

In the case of `CCOc1ccccc1C(=O)NCc1ccco1`, the reporter increase was -0.54%.

As for `COc1ccc(-n2c(=S)[nH]c3sc4c(c3c2=O)CCc2ccccc2-4)cc1`, the reporter increase was 8.88% (active).

`CCC1CCc2c(sc(NC(C)=O)c2C#N)C1` (stereo not given): the reporter increase was 1.63%.

Regarding `CC(=O)N(OCc1ccc(OC(C)C)c(Cl)c1)C(C)=O`, the reporter increase is 2.11%.

On to `O=C(N/N=C/c1cccc([N+](=O)[O-])c1)c1ccncc1`, for which the reporter increase is 2.44%.

For `Cn1c(=O)n(C)c2cc(NS(=O)(=O)c3ccc(F)cc3)ccc21`, the reporter increase was 12.5% (active).

`O=C(Nc1ccc(F)cc1)c1cc2c(s1)CCCC2`: the reporter increase was 16.5% (active).

Turning to `COc1ccc(-n2ncc3c(N4CCCc5ccccc54)ncnc32)cc1`, the reporter increase was 3.61%.

For `Cc1ccc(Nc2nc(N)nc(CN3CCN(Cc4ccccc4)CC3)n2)cc1Cl`, the reporter increase is 4.72%.

In the case of `Brc1ccc(-c2noc(-c3ccccc3)n2)o1`, the reporter increase is 0.13%.

In the case of `CCOC(=O)C1CCN(c2c(Nc3cc(C)cc(C)c3)c(=O)c2=O)CC1`, the reporter increase was -2.25%.

On to `O=P(O)(CN1CCCCCC1)C1Cc2ccccc2C1`, for which the reporter increase is 2.27%.

As to `O=C(CSc1nnc(SCc2ccc(F)cc2)s1)Nc1ccc(C(=O)O)cc1`, the reporter increase is -1.55%.

With `CC1(C)CC(N2CCN(C(c3ccccc3)c3ccccc3)CC2)=CC(=[N+]2CCCCC2)C1`, the reporter increase is -0.62%.

Regarding `Nc1ccc(C(=O)OCC(=O)NC2CCS(=O)(=O)C2)cc1[N+](=O)[O-]` (stereo not given), the reporter increase is -1.54%.

On to `O=C(NCc1ccccc1)c1ccc(S(=O)(=O)Nc2cccc(C(F)(F)F)c2)cc1`, for which the reporter increase was -0.38%.

In the case of `Cc1ccc(NC(=S)N/N=C2/CCCc3c(C)cc(C)cc32)cc1`, the reporter increase is -2.2%.

Regarding `CCN(CC(=O)Nc1cccc(S(N)(=O)=O)c1)Cc1nc2ccccc2c(=O)[nH]1`, the reporter increase was -3.31%.

For the molecule `CN1C(=O)/C(=C/C=C2\SCCN2C)OC1=S`, the reporter increase is 9.67% (active).

Consider `Cc1cc(C)c2nc(NC(=O)c3ccc4c(c3)OCO4)sc2c1`, for which the reporter increase was -0.87%.

In the case of `COc1ccccc1OCCOc1ccc(/C=N/n2cnnc2)cc1`, the reporter increase was 3.34%.

For the molecule `Cc1cccc(OCC(=O)Nc2ccccc2F)c1`, the reporter increase is 12.9% (active).

As to `O=C(COC(=O)c1cc(S(=O)(=O)N2CCCCC2)ccc1Cl)NCc1ccco1`, the reporter increase was 5.36%.

Consider `Cc1cc(NC(=O)OC(C)C)ccc1-c1ccc(NC(=O)OC(C)C)cc1C`, for which the reporter increase is 0.84%.

Take `COc1ccc(-c2ccc(CNCCCN3CCOCC3)o2)cc1Cl`: the reporter increase is 8.92% (active).

As for `Cc1ccsc1C(C(=O)NC1CCCCC1)N(C(=O)Cc1cccs1)C1CC1` (stereo not given), the reporter increase was -1.86%.

Regarding `CCOC(=O)c1cc(NC(=O)c2cccnc2)cc(C(=O)OCC)c1`, the reporter increase is -1.21%.

Regarding `Cc1ccc(/C=N/NC(=O)CSc2ccccn2)o1`, the reporter increase is 3.47%.

As for `CN(CCC1CCOCC1)Cc1cn[nH]c1-c1ccc(-c2ccccc2)cc1`, the reporter increase was -2.58%.

Take `O=C(Nc1ccccc1)C1CC(=O)n2c(nc3ccccc32)N1` (stereo not given): the reporter increase is -0.1%.

On to `COc1cc(C(=O)Nn2c(O)c(C3=c4ccccc4=NC3=O)sc2=S)ccc1O`, for which the reporter increase was -2.51%.

For the molecule `C=CCOc1ccc(Cl)cc1CNCCCN1CCOCC1`, the reporter increase was -1.69%.

In the case of `O=C(CCl)Nc1ccc(Sc2ccc(NC(=O)CCl)cc2)cc1`, the reporter increase is -0.49%.

With `N#CCC(=O)N/N=C/c1ccc(SCC(=O)Nc2ccccc2)o1`, the reporter increase is -0.66%.

Regarding `CCN(CC(=O)Nc1ccc(Cl)c(S(=O)(=O)N(C)C)c1)Cc1nc2ccccc2c(=O)[nH]1`, the reporter increase was 9.09% (active).

Take `Cn1c(=O)c2c(nc(N3CCCCCC3)n2CC(=O)c2ccc(Br)cc2)n(C)c1=O`: the reporter increase is -1.77%.

In the case of `Cc1ccc(S(=O)(=O)c2c(N)n(C)c3nc4ccccc4nc23)cc1`, the reporter increase is -2.43%.

Turning to `Cc1ccc(F)cc1NC(=O)N1CCCN(c2ccc(C(F)(F)F)cn2)CC1`, the reporter increase is -2.91%.

Take `CCOc1ccc2nc(Nc3nc4ccc(NC(C)=O)cc4s3)sc2c1`: the reporter increase is 1.97%.

Regarding `COc1ccc(NS(=O)(=O)c2ccc(Oc3c(C#N)cccc3C#N)cc2)cc1`, the reporter increase was -2.73%.

Consider `CCCCOC(=O)CCCc1ccc([N+](=O)[O-])cc1[N+](=O)[O-]`, for which the reporter increase was 12.8% (active).

With `O=C(O)C#Cc1cccc2ccccc12`, the reporter increase is 6.16%.

In the case of `CN(CC(O)COc1ccc(S(=O)(=O)N2CCOCC2)cc1Cl)C1CCCCC1` (stereo not given), the reporter increase was -3.05%.

For the molecule `Oc1ccccc1/C=N/n1c(-c2cccs2)n[nH]c1=S`, the reporter increase was -3.64%.

Regarding `O=C(c1ccco1)N(Cc1nc2ccccc2c(=O)[nH]1)C1CCCC1`, the reporter increase is -0.38%.

`O=C(CC1CCCCC1)NCc1ccco1`: the reporter increase was 0.37%.

For the molecule `O=C(c1ccc(=O)oc1)N1CCC(C(O)(c2ccccc2)c2ccccc2)CC1`, the reporter increase is 4.74%.

For the molecule `Cc1ccc(Nc2nc(N)nc(CSc3nnc(C)s3)n2)cc1`, the reporter increase was 9.2% (active).

Take `CCc1ccc2oc(-c3ccc(N)cc3)nc2c1`: the reporter increase is 18.6% (active).

With `COCCCNC(=O)C1CCN(c2ccc(N3CCOCC3)nn2)CC1`, the reporter increase is -2.62%.

As to `O=C1/C(=C/c2coc3ccc(O)cc3c2=O)SC(=S)N1c1ccccc1`, the reporter increase was -0.03%.

Regarding `CC(C)(C)c1cc(P(=O)(c2ccccc2)c2ccccc2)ccc1O`, the reporter increase was 0.95%.

Take `CC1=NOC(=O)/C1=C\c1ccccc1`: the reporter increase was -0.32%.

Consider `COc1cccc(/C=N/NC(=O)CNC(=O)c2ccc(S(=O)(=O)N3CCOCC3)cc2)c1OC`, for which the reporter increase is 12.4% (active).

On to `CCCCNC(=S)N/N=C1\CCCCc2ccccc21`, for which the reporter increase is 9.73% (active).

Take `O=C(CCN1c2ccccc2Sc2ccccc21)Nc1ccccc1`: the reporter increase is 0.76%.

`CCOC(=O)c1sc(/N=C/C2=C(O)CC(C)(C)CC2=O)c(C(=O)OCC)c1C`: the reporter increase was 0.6%.

Regarding `Cn1c(CSCC(=O)Nc2ccccc2)nnc1SCc1ccccc1`, the reporter increase was -1.68%.

Regarding `O=C(NCC1CCCO1)c1ccccc1-c1nc(-c2ccccc2Cl)no1` (stereo not given), the reporter increase is -0.52%.

Regarding `CCC(C)NC(=O)C1c2ccccc2Oc2ccccc21` (stereo not given), the reporter increase was 2.05%.

Regarding `COc1ccc(CN(Cc2ccc(OC)cc2)C(=O)c2cccs2)cc1`, the reporter increase is 1.79%.

With `O=C(NC1C2CC3CC(C2)CC1C3)c1ccc(N2CCNCC2)c([N+](=O)[O-])c1` (stereo not given), the reporter increase is -0.74%.

`C/C(O)=C\c1nc(=O)c2c(C)cc(C)nc2n1-c1ccccc1`: the reporter increase was -1.67%.

`CS(=O)(=O)c1ccc2nnn(OCC(=O)Nc3cccc(C#N)c3)c2c1`: the reporter increase was 0.86%.

Consider `CCN(CC)CCCN=Cc1c(O)n(-c2ccc(C)cc2)c(=O)c2ccccc12`, for which the reporter increase is 5.68%.

Turning to `CCOC(=O)c1c(/N=C/C2C(=O)CC(C)(C)CC2=O)sc(C)c1C`, the reporter increase is 12.6% (active).

`Cc1nnsc1C(=O)N/N=C/c1ccccc1Cl`: the reporter increase was 2.61%.

Take `CCn1c2ccccc2c2cc(NC(=O)COC(=O)c3ccccc3Br)ccc21`: the reporter increase was 1.86%.

Consider `Cc1ccc(NNC(=O)c2c(F)cccc2Cl)cc1Cl`, for which the reporter increase was 0.76%.

Take `O=C(/C=C/Sc1ncn[nH]1)c1ccc(Cl)cc1`: the reporter increase is 9.14% (active).

As for `CCOc1ccc(C2NC(=S)NC3=C2CCc2ccccc23)cc1` (stereo not given), the reporter increase is 3.12%.
